# Measured values: PubChem BioAssay (NCATS)
# “And” between values parts separate entries of the source, which are not always exact repeats. Equal entries are not always repeated. Unmarked numbers belong to inactive results. Results filed as inconclusive are left out. The source made the active and inactive calls. Unless noted, calls come from the whole dose curve; as a rule, active = well fitted curve in either direction with a large enough effect (not every such curve was filed as active); inconclusive = small, poorly fitted or top-dose-only effect, or another doubt; inactive = flat fitted curve, though single readings scatter.
# Tests used:
# [1] = Cell Viability - BJ (AID 421; calls by dose curve;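 note: potency is the fitted concentration of half-maximal effect; cells exposed to compound for 40 hours at 37 °C before readout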); details: BJ fibroblast viability, qHTS
# Procedure, shortened: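 Cytotoxicity in human BJ foreskin fibroblasts is scored as loss of cellular ATP after a 40-hour exposure, measured by luciferase luminescence. Controls are DMSO and 100 uM tamoxifen.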
# [2] = Cell Viability - Jurkat (AID 426;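 active = dose-dependent loss of cell ATP signal giving a full or clear fitted curve, ranked by lower potency value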;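 note: potency is the fitted concentration of half-maximal effect; cells exposed to compound for 40 hours at 37 °C before ATP read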); details: qHTS
# Procedure, shortened: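 Cytotoxicity taken as drop in cellular ATP (CellTiter-Glo luminescence, 20 min room temperature) after 40 hr, 37C treatment of 5000 Jurkat Clone E6-1 cells per well; concentration-response fitted with Hill equation for AC50.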
# [3] = Cell Viability - Hek293 (AID 427;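 active = compounds whose dose-response curve shows a full or clear partial loss of cell viability, called from curve shape rather than a numeric limit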;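 note: potency is the fitted concentration of half-maximal effect; cells exposed to compound for 40 hours at 37 °C before reading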); details: qHTS
# Procedure, shortened: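 qHTS, human embryonic kidney (adenovirus-transformed) cells; 40 hr cpd, 37 °C; CellTiter-Glo ATP luminescence. Norm: DMSO = 0, 100 uM tamoxifen = 100% inhibition. Hill-fit AC50.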
# [4] = Cell Viability - HepG2 (AID 433; calls by dose curve;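 note: potency is the fitted concentration of half-maximal effect; potency for ATP loss meaning cytotoxicity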); details: qHTS
# Procedure, shortened: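 Cytotoxicity is scored as loss of intracellular ATP in HepG2 cells exposed to compounds for 40 h. Concentration-response curves, normalized to DMSO and 100 uM tamoxifen, give AC50 values.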
# [5] = Cell Viability - MRC5 (AID 434; calls by dose curve;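 note: potency is the fitted concentration of half-maximal effect; cells exposed to compound for 40 hours at 37 °C; potency reflects cytotoxicity seen as loss of intracellular ATP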); details: MRC5 lung fibroblast viability, qHTS
# Procedure, shortened: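 ATP luminescence read-out (CellTiter-Glo, 20 min RT) after 40 hr, 37 °C compound exposure of 1500 MRC5 cells/well. Data normalized to DMSO (basal) and 100 uM tamoxifen (100% inhibition); AC50 from standard Hill equation.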
# [6] = Cell Viability - SK-N-SH (AID 435; calls by dose curve; note: potency is the fitted concentration of half-maximal effect); details: SK-N-SH neuroblastoma cell viability qHTS
# Procedure, shortened: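 Cells seeded at 1500 per well and incubated 5 hr at 37 °C. Compound added, then 40 hr at 37 °C. CellTiter-Glo added, 20 min at room temperature, luminescence read.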
# [7] = Cell Viability - N2a (AID 540; active = well fitted curve in the direction sought with a large enough effect; an effect the other way counts as inactive or inconclusive;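 note: plate controls were DMSO alone for no effect and tamoxifen control for full effect; nearly all actives have a fitted effect of over 45% in size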); details: N2a mouse neuroblastoma cell viability; activity change, negative = cytotoxicity: at 92.2 µM (top of the series)
# Procedure, shortened: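 CellTiter-Glo ATP luminescence, read 20 min after reagent at room temperature, reported viability following 40 h compound treatment at 37 °C. N2a mouse neuroblastoma cells seeded 1500/well; Hill equation gave AC50.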
# [8] = Cell Viability - NIH 3T3 (AID 541; active = well fitted curve in the direction sought with a large enough effect; an effect the other way counts as inactive or inconclusive;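 note: plate controls were DMSO alone for no effect and tamoxifen positive control for full effect; nearly all actives have a fitted effect of over 25% in size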); details: NIH 3T3 cell viability, qHTS; activity change, negative = cytotoxicity: at 92.2 µM (top of the series)
# Procedure, shortened: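 Intracellular ATP (CellTiter-Glo luminescence, 20 min at room temperature) measured after 40 hr compound exposure at 37 °C of 1000 NIH 3T3 mouse fibroblasts/well in complete medium; AC50 derived by Hill-equation modelling of qHTS concentration-response curves.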
# [9] = Cell Viability - HUV-EC-C (AID 542; active = well fitted curve in the direction sought with a large enough effect; an effect the other way counts as inactive or inconclusive; note: % is set by controls: 0 for no effect and ±100 for the full control effect; nearly all actives have a fitted effect of over 35% in size); details: HUV-EC-C endothelial cell viability, qHTS; series mostly up to 92.2 µM
# Procedure, shortened: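 CellTiter-Glo luminescence measured ATP loss in HUV-EC-C cells (1000/well) after 40 hr compound exposure at 37 °C, in complete culture medium. Concentration-response data were Hill-fitted to give AC50.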
# [10] = Cell Viability - H-4-II-E (AID 543; active = well fitted curve in the direction sought with a large enough effect; an effect the other way counts as inactive or inconclusive; note: % is set by controls: 0 for no effect and ±100 for the full control effect; nearly all actives have a fitted effect of over 35% in size); details: H-4-II-E rat hepatoma viability; series mostly up to 92.2 µM
# Procedure, shortened: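 CellTiter-Glo luminescence (intracellular ATP) measured after 40 h compound exposure at 37 °C in H-4-II-E rat hepatoma cells seeded at 1500/well. Values are AC50s fitted with the standard Hill equation.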
# [11] = Cell Viability - SH-SY5Y (AID 544; active = well fitted curve in the direction sought with a large enough effect; an effect the other way counts as inactive or inconclusive;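 note: 0% = DMSO alone and -100% = 100 µM tamoxifen; nearly all actives have a fitted effect of over 55% in size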); details: SH-SY5Y neuroblastoma cell viability; series mostly up to 92.2 µM
# Procedure, shortened: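 Cytotoxicity measured via ATP-dependent luciferase luminescence (CellTiter-Glo) following 40 h, 37 °C exposure of 1500 SH-SY5Y cells per well. Concentration-response data were fitted with the standard Hill equation to give AC50.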
# [12] = Cell Viability - Renal Proximal Tubule (AID 545; active = well fitted curve in the direction sought with a large enough effect; an effect the other way counts as inactive or inconclusive;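 note: 0% = DMSO only and -100% = 100 µM tamoxifen; nearly all actives have a fitted effect of over 40% in size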); details: renal proximal tubule cells viability, primary cells of rat origin; series mostly up to 91.7 µM
# Procedure, shortened: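 Cytotoxicity is scored as a concentration-dependent drop in cellular ATP in primary rat renal proximal tubule cells exposed for 40 hr. AC50 derives from Hill modelling.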
# [13] = target: Cytochrome P450 1A2 (Homo sapiens) (UniProt P05177); assay: p450-cyp1a2 (AID 410; calls by dose curve;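 note: -100% = full effect of reference inhibitor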); details: recombinant CYP1A2, luciferin-ME demethylation, luminescence; series mostly up to 25.6 µM
# Sequence of Cytochrome P450 1A2 (Homo sapiens) (P05177 whole entry, looked up): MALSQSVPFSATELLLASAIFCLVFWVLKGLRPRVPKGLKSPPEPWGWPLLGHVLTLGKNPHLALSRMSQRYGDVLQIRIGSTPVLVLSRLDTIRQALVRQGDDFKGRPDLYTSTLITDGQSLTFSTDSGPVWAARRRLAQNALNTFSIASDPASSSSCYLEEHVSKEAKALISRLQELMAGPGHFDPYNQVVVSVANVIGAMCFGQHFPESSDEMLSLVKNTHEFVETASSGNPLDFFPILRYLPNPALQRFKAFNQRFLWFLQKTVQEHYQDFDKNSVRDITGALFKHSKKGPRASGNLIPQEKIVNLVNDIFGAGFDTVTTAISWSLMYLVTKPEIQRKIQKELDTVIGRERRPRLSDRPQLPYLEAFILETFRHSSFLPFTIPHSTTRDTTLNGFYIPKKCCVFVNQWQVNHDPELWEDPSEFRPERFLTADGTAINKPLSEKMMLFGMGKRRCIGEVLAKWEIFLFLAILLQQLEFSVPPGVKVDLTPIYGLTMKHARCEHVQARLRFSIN
# Procedure, shortened: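 Luminescent demethylation readout: Luciferin-ME (100uM, equal to Km) turned over by 20nM CYP1A2 for 60 min at room temperature after NADPH regeneration addition, following 10 min compound preincubation. Normalization used 57 uM furafylline as full inhibition.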
# [14] = Stat Signaling Pathway (AID 446); details: ME-180 SIE beta-lactamase reporter, IL-6 stimulated, 5 h; at 17.2 µM (top of the series);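 note: ME-180 cervical cancer cells given 40 pM IL-6 alongside compound; SIE-controlled beta-lactamase reporter measured as 460/530 nm FRET emission ratio; % is set by controls: 0 for no effect and ±100 for the full control effect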
# Procedure, shortened: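 Emission at 460 and 530 nm (excitation 405 nm) reports SIE-controlled beta-lactamase in ME-180 cells. Cells received compound with 40 pM IL-6 for 5 hrs at 37 C; data scaled between 300 pM IL-6 and 125 nM JAK-inhibitor controls.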
# [15] = target: Mitogen-activated protein kinase 10 (Mus musculus) (UniProt Q61831); assay: JNK3 AlphaScreen Assay (AID 530); details: JNK3 lysate, c-Jun phosphorylation; series mostly up to 57.1 µM;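 note: kinase came from lysate of stimulated human HepG2 cells; signal reports phosphorylation of biotinylated GST-cJun 1-79 at Ser73 with 10 µM ATP; % is set by controls: 0 for no effect and ±100 for the full control effect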
# Procedure, shortened: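 Activity was read by AlphaScreen after JNK3-containing HepG2 lysate (cytokine pre-activated) phosphorylated biotinylated GST-cJun with 10 uM ATP at room temperature. Phospho-Ser73 cJun antibody with Protein-A acceptor beads provided detection.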
# [16] = AP1 Signaling Pathway (AID 357); details: ME-180 (cervical carcinoma) AP-1-bla reporter, EGF-induced, beta-lactamase ratio, 5 h; at 17.2 µM (top of the series);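 note: ME-180 reporter cells stimulated with EGF at its EC50 level; % is set by controls: 0 for no effect and ±100 for the full control effect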
# Procedure, shortened: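 First, ME-180 AP-1-bla cells were cultured overnight at 37 °C in low-serum Opti-MEM. Next, titrated compounds with EC50 EGF were incubated 5 hours. Finally, CCF4 was added for 2.5 hours and the 460/530 nm ratio recorded.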
# [17] = target: Glucocorticoid receptor (Homo sapiens) (UniProt P04150); assay: GR-GFP Redistribution (AID 450;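 active = compounds whose dose series gives a full or clear partial fitted curve of increased nuclear translocation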; note: potency is the fitted concentration of half-maximal effect); details: U2OS GR-GFP nuclear translocation, laser cytometry, 2 h
# Sequence of Glucocorticoid receptor (Homo sapiens) (P04150 whole entry, looked up, the tested form may be a part): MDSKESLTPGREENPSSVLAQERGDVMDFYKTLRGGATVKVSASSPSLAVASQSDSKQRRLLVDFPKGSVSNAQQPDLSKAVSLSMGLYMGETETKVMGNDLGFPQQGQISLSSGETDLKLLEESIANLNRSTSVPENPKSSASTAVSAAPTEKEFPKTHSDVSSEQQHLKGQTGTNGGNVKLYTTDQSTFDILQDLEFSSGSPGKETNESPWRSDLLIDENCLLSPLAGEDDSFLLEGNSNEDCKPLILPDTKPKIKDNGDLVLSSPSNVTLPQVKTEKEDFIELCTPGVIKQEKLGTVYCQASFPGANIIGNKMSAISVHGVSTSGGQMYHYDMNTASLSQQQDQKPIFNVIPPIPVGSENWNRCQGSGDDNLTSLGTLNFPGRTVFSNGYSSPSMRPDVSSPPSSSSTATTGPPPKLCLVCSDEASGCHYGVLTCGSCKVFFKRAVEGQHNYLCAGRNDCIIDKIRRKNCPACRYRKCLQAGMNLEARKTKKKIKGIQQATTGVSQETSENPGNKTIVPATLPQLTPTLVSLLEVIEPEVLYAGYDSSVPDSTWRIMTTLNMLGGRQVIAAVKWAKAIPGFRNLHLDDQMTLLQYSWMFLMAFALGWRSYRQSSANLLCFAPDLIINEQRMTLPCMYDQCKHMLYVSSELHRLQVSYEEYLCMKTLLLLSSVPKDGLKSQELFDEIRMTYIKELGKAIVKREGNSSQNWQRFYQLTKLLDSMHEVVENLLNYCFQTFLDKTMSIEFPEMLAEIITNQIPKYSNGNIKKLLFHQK
# [18] = NFAT Signaling Pathway (AID 444); details: Jurkat NFAT-bla M1, carbachol, beta-lactamase ratio, 5 h; at 17.2 µM (top of the series);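 note: carbachol stimulus at about its EC50 of 1 µM final; % is set by controls: 0 for no effect and ±100 for the full control effect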
# Procedure, shortened: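 Jurkat cells with NFAT-driven β-lactamase reporter and co-expressed M1 receptor, stimulated with carbachol (final 1 uM, ~EC50), compound titration, 5 h at 37 °C. CCF4 loaded 1 h at RT; 460/530 nm ratio gave %activity and AC50.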
# [19] = target: Glucocorticoid receptor (Homo sapiens) (UniProt P04150); assay: GR-EFC Redistribution (AID 451; calls by dose curve; note: potency is the fitted concentration of half-maximal effect); details: CHO-K1 GR-EFC translocation, beta-gal luminescence, 2 h
# Procedure, shortened: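 CHO-K1 cells expressing nuclear EA and GR-ED fragments of b-gal; compounds titrated up to 46 uM final, 2 h at 37 C. GR nuclear translocation read as complemented b-gal luminescence after 1 h RT detection.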
smiles,measurement,setting,value
[Cl][In]([Cl])[Cl],Potency,[1],> 92 µM
same,Potency,[2],> 92 µM
same,Potency,[3],> 92 µM
same,Potency,[4],> 92 µM
same,Potency,[5],> 92 µM
same,Potency,[6],> 92 µM
same,"activity change, negative = cytotoxicity",[7],-0.39%
same,Potency,[8],inactive
same,Potency,[9],inactive
same,Potency,[10],inactive
same,Potency,[11],inactive
same,Potency,[12],inactive
CN(C)CCCN1c2ccccc2CCc2ccccc21,Potency,[13],inactive
same,"activity, negative = inhibition",[14],2.6% and 1.4%
same,Potency,[15],inactive
CN(C)CCOC(C)(c1ccccc1)c1ccccn1 (stereo not given),"activity change, negative = inhibition",[16],4.21%
same,"activity, negative = inhibition",[14],5.21%
CC(COc1ccccc1)NC(C)C(O)c1ccc(O)cc1 (stereo not given),"activity change, negative = inhibition",[16],9.92%
same,"activity, negative = inhibition",[14],20.7%
same,Potency,[17],> 20.6 µM
CC12CCC(CC1)C(C)(C)O2,Potency,[1],> 92 µM
same,Potency,[2],> 92 µM
same,Potency,[3],> 92 µM
same,Potency,[4],> 92 µM
same,Potency,[5],> 92 µM
same,Potency,[6],> 92 µM
same,Potency,[15],inactive
same,"activity change, negative = cytotoxicity",[7],-7.51%
same,Potency,[8],inactive
same,Potency,[9],inactive
same,Potency,[10],inactive
same,Potency,[11],inactive
same,Potency,[12],inactive
OCC(O)CN1CCN(c2ccccc2)CC1 (stereo not given),"activity change, negative = inhibition",[16],-1.76%
same,"activity change, negative = inhibition",[18],8.65%
same,"activity, negative = inhibition",[14],10.1%
same,Potency,[17],> 20.6 µM
Nc1ncnc2c1ncn2[C@@H]1O[C@H](CO)[C@@H](O)[C@H]1O,"activity change, negative = inhibition",[18],-4.17%
same,Potency,[17],> 20.6 µM
CN1[C@@H]2CC(OC(=O)[C@H](CO)c3ccccc3)C[C@H]1[C@@H]1O[C@@H]12 (stereo not given in full),"activity change, negative = inhibition",[16],-6.51%
same,"activity change, negative = inhibition",[18],-78.1% (active)
same,"activity, negative = inhibition",[14],3.51%
CCCCOc1cc(C(=O)OCCN(CC)CC)ccc1N,"activity change, negative = inhibition",[16],-0.742%
same,"activity, negative = inhibition",[14],-0.0669%
same,Potency,[17],> 20.6 µM
same,Potency,[19],> 20.6 µM
same,Potency,[15],inactive
CC(=O)OCC(=O)[C@@]1(O)CC[C@H]2[C@@H]3CCC4=CC(=O)CC[C@]4(C)[C@H]3C(=O)C[C@@]21C,"activity change, negative = inhibition",[16],0.362%
same,"activity, negative = inhibition",[14],11.3%
Oc1cccc(O)c1,Potency,[1],> 92 µM
same,Potency,[3],> 92 µM
same,Potency,[4],> 92 µM
same,Potency,[5],> 92 µM
same,Potency,[15],inactive
same,"activity change, negative = cytotoxicity",[7],-7.46%
same,Potency,[8],inactive
same,Potency,[9],inactive
same,Potency,[10],inactive
same,Potency,[12],inactive
C[C@H](N)[C@H](O)c1cccc(O)c1,"activity change, negative = inhibition",[16],2.95%
same,"activity change, negative = inhibition",[18],-4.86%
same,"activity, negative = inhibition",[14],4.65%
same,Potency,[17],> 20.6 µM
same,Potency,[19],> 20.6 µM
same,Potency,[15],inactive
